# Values joined by “and” are separate entries in the source; they are usually repeats but may differ in a detail not shown here. Equal entries are not always repeated. Records with an inconclusive call do not appear. A call without a number means that no potency is given here. Active and inactive are the calls of the source. Unless noted, calls follow the shape of the dose curve; as a rule, active = well fitted curve in the direction sought with a large enough effect; inconclusive = small, poorly fitted or top-dose-only effect, or another doubt; inactive = no such curve, though single readings can be large; an effect the other way counts as inactive or inconclusive.
# Tests used:
# [1] = system: Zika virus NS2B-NS3 protease (linked construct); assay: Primary screen NINDS Rhodamine qHTS for Zika virus inhibitors (AID 1347160); also: nearly all actives have a fitted effect of over 55% in size; also: potency is read from the fitted curve at half-maximal effect
# Outline: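 Kinetic fluorescence (Ex 480 nm, Em 540 nm) over 15 min with 1.5 microM Rhodamine110 peptide and 25 nM linked protease.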
# [2] = target: Calcium and integrin-binding protein 1 (Homo sapiens) (UniProt Q99828); assay: Primary qHTS for Identification of Calcium Integrin Binding Protein 1 (CIB1) Competitor (AID 1508620);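 also: GST tagged CIB1 binding a fluorescein labelled alphaIIb integrin peptide tracer; top concentration of the series differs between compounds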
# Chain of Calcium and integrin-binding protein 1 (Homo sapiens) (Q99828 whole entry, looked up): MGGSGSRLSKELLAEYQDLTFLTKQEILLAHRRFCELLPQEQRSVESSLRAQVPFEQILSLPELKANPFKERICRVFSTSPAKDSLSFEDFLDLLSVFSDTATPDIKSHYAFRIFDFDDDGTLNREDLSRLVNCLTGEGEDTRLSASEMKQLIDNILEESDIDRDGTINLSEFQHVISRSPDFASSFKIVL
# Outline: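 CIB1-GST (1 uM final) and compound incubated 15 min at room temperature before adding FITC-alphaIIb peptide tracer (100 nM final). Competition for binding read by fluorescence polarization (ex 480, em 540) after another 15 min at room temperature.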
# [3] = Primary qHTS for inhibitors of nuclear receptor binding SET domain protein 2 (NSD2) in an isogenic RCH-ACV NSD2 p.E1099K mutant (9B) (AID 1645876); also: nearly all actives have a fitted effect of over 70% in size; also: potency is read from the fitted curve at half-maximal effect
# [4] = Primary qHTS for inhibitors of nuclear receptor binding SET domain protein 2 (NSD2) in an RCH-ACV wild type WT cells (2C) (AID 1645877); also: nearly all actives have a fitted effect of over 70% in size; also: potency is read from the fitted curve at half-maximal effect
# [5] = target: Luciferin 4-monooxygenase (Photinus pyralis) (UniProt P08659); assay: Primary firefly luciferase (FLuc) qHTS assay for identification of artifact compounds. (AID 1845220); also: nearly all actives have a fitted effect of over 60% in size
# Outline: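 Cell-free, 1536-well qHTS. Buffer pH 7.6 with 0.01% Tween-20 and 0.05% BSA; 10 uM D-luciferin, 10 uM ATP; 10 nM P. pyralis luciferase; luminescence after 5 min.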
# [6] = Primary fluorescence-based thiol-reactive (MSTI) qHTS assay for identification of artifact compounds. (AID 1845221);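 also: thiol-reactive compounds lower the probe fluorescence signal; nearly all actives have a fitted effect of over 65% in size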
# Outline: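 Thiol-reactive compounds detected by quenching of 4 uM MSTI fluorescence (525/598 nm) after 1 h room-temperature dark incubation in PBS pH 7.4, 2% DMSO. qHTS titration; percent inhibition Hill-fitted against Acetyl-MSTI/MSTI controls.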
# [7] = system: Nanoluciferase (engineered Oplophorus gracilirostris luciferase); assay: Primary Nanoluciferase (NLuc) qHTS assay for identification of artifact compounds. (AID 1845222)
# Outline: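 Compounds are pinned into diluted (1:55) conditioned medium of NLuc-expressing S16 cells and held 15 min at room temperature protected from light. Nano-Glo substrate follows, and luminescence is read 5 min later.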
# C33A = assay: Primary qHTS to identify gynecologic anti-cancer compounds using libraries of approved drugs and bioactive compounds (AID 1345084); conditions: Gynecologic cancer cell panel viability, ATPlite luminescence, 48 h; series mostly up to 57.5 µM; also: nearly all actives have a fitted effect of over 55% in size; also: potency is read from the fitted curve at half-maximal effect
# Outline: (§1)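 Five-point cytotoxicity, 48 h drug exposure at 37 C, 5% CO2, on cells seeded 16 h beforehand. ATP content read by ATPlite luminescence.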
# CASKI = assay: as above; conditions: Gynecologic cancer cell panel viability, ATPlite luminescence, 48 h; series mostly up to 57.5 µM
# Outline: as §1
# Es-2 = assay: as above; conditions: Gynecologic cancer cell panel viability, ATPlite luminescence, 48 h; series mostly up to 57.5 µM
# Outline: as §1
# HeLa = assay: as above; conditions: Gynecologic cancer cell panel viability, ATPlite luminescence, 48 h; series mostly up to 57.5 µM
# Outline: as §1
# Hek293T = assay: as above; conditions: Gynecologic cancer cell panel viability, ATPlite luminescence, 48 h, control line for the selectivity index; series mostly up to 57.5 µM
# Outline: as §1
# JEG-3 = assay: as above; conditions: Gynecologic cancer cell panel viability, ATPlite luminescence, 48 h; series mostly up to 57.5 µM
# Outline: as §1
# OV90 = assay: as above; conditions: Gynecologic cancer cell panel viability, ATPlite luminescence, 48 h; series mostly up to 57.5 µM
# Outline: as §1
# Tov-21-G = assay: as above; conditions: Gynecologic cancer cell panel viability, ATPlite luminescence, 48 h; series mostly up to 57.5 µM
# Outline: as §1
# Tov112D = assay: as above; conditions: Gynecologic cancer cell panel viability, ATPlite luminescence, 48 h; series mostly up to 57.5 µM
# Outline: as §1
# [8] = target: Glutathione peroxidase 1 (Homo sapiens) (UniProt P07203); assay: Primary qHTS Assay for Inhibitors of Recombinant Selenoprotein Glutathione Peroxidase 1 (GPX1) (AID 1845191); also: nearly all actives have a fitted effect of over 65% in size; also: potency is read from the fitted curve at half-maximal effect
# Chain of Glutathione peroxidase 1 (Homo sapiens) (P07203 whole entry, looked up): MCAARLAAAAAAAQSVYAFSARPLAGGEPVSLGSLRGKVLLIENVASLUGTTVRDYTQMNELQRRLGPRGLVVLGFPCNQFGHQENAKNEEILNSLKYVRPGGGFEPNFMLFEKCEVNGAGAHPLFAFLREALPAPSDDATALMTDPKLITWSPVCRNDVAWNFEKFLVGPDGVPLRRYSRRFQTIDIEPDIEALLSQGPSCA
# Outline: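 10 nM GPX1 + cpd, 30 min RT; start w/ 1 mM GSH, 0.5 mM cumene hydroperoxide, 0.5 mM NADPH, 100 nM GR, 0.01% BSA; buffer 50 mM Tris-HCl pH 7.5, 2 mM EDTA, 150 mM NaCl; Fl 340/450, 0 & 15 min.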
# [9] = target: Phospholipid hydroperoxide glutathione peroxidase GPX4 (Homo sapiens) (UniProt P36969); assay: Primary qHTS Assay for Inhibitors of Recombinant Selenoprotein Glutathione Peroxidase 4 (GPX4) (AID 1845192); conditions: outcome: dose series up to 50 µM unless noted; also: nearly all actives have a fitted effect of over 65% in size; also: potency is read from the fitted curve at half-maximal effect
# Chain of Phospholipid hydroperoxide glutathione peroxidase GPX4 (Homo sapiens) (P36969 whole entry, looked up): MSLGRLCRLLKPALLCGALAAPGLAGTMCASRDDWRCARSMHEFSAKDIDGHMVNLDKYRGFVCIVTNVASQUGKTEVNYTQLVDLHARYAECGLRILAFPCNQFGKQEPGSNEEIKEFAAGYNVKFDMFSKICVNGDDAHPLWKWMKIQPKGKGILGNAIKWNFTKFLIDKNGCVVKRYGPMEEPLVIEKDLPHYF
# Outline: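 NADPH consumption, followed by fluorescence at 340/450 nm between 0 and 15 min, reports GPX4 activity via coupled glutathione reductase (100 nM). Enzyme 200 nM was pre-exposed to compound 30 min; 0.5 mM cumene hydroperoxide and 1 mM GSH served as substrates.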
# [10] = P-glycoprotein substrates identified in KB-8-5-11 adenocarcinoma cell line, qHTS therapeutic library screen (AID 1346987); also: potency is read from the fitted curve at half-maximal effect; nearly all actives have a fitted effect of over 65% in size
# Outline: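 P-gp-mediated resistance screen: KB-8-5-11 cells treated 72 h with compounds in dose-response. CellTiter-Glo viability.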
# [11] = qHTS drug screen for cell cycle checkpoint inhibitors in PARPi-resistant BRCA-mutant ovarian cancer cell lines. (AID 1963452; calls by dose curve); conditions: PEO1/OlaR viability, CellTiter-Glo luminescence, 96 h, stronger effect = lower value
# Outline: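 PEO1, PEO4 and PEO1/OlaR ovarian cancer cells, 600 per well, exposed 96 h at 37C to a dilution series. Viability read by CellTiter-Glo luminescence, normalized to DMSO and empty wells; activity summarized as Z-AUC.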
smiles,measurement,setting,value
CC1(C)SC2C(NC(=O)[C@H](C(=O)O)c3ccsc3)C(=O)N2C1C(=O)O (some centres undefined),Potency,[1],inactive
same,outcome,[2],inactive
same,Potency,[3],inactive
same,Potency,[4],inactive
same,Potency,[5],inactive
same,Potency,[6],inactive
same,Potency,[7],inactive
same,Potency,C33A,inactive
same,Potency,CASKI,inactive
same,Potency,Es-2,inactive
same,Potency,HeLa,inactive
same,Potency,Hek293T,inactive
same,Potency,JEG-3,inactive
same,Potency,OV90,inactive
same,Potency,Tov-21-G,inactive
same,Potency,Tov112D,inactive
COc1ccccc1-c1c[nH]c2ncc(-c3cncc(C(=O)N(C)C)c3)cc12,Potency,[1],inactive
same,outcome,[2],inactive
same,Potency,[8],inactive
same,Potency,[9],inactive
same,Potency,[5],inactive
same,Potency,[6],inactive
same,Potency,C33A,inactive
same,Potency,CASKI,inactive
same,Potency,Es-2,inactive
same,Potency,JEG-3,inactive
same,Potency,OV90,inactive
COc1cccc(NC[C@@H](O)Cn2c3ccc(Br)cc3c3cc(Br)ccc32)c1,Potency,[10],23.1 µM (active)
same,outcome,[2],inactive
same,Potency,[8],inactive
same,Potency,[9],inactive
same,Potency,[5],inactive
same,Potency,[7],inactive
same,Potency,C33A,inactive
same,Potency,CASKI,inactive
same,Potency,Es-2,inactive
same,Potency,Hek293T,inactive
same,Potency,JEG-3,inactive
same,Potency,Tov112D,inactive
CC(C)n1cnc2c(Nc3cccc(Cl)c3)nc(NCCO)nc21,Potency,[10],14.6 µM (active)
same,Potency,[1],inactive
same,outcome,[2],inactive
same,Potency,[3],11.5 µM (active)
same,Potency,[4],8.17 µM (active)
same,Potency,[8],inactive
same,Potency,[9],inactive
same,Potency,[5],inactive
same,Potency,[6],inactive
same,Potency,[7],inactive
same,Potency,C33A,inactive
same,Potency,CASKI,inactive
same,Potency,Es-2,inactive
same,Potency,HeLa,inactive
same,Potency,Hek293T,inactive
same,Potency,JEG-3,inactive
same,Potency,OV90,inactive
same,Potency,Tov112D,inactive
C=C1C(=O)O[C@@H]2[C@H]1[C@H](O)C[C@]1(C)[C@@H](O)CC=C(C)[C@@H]21,Potency,[1],inactive
same,Potency,[3],11.5 µM (active)
same,Potency,[4],7.28 µM (active)
same,Potency,[8],inactive
same,Potency,[9],inactive
same,Potency,[6],inactive
same,Potency,[7],inactive
same,Potency,C33A,inactive
same,Potency,CASKI,inactive
same,Potency,Es-2,inactive
same,Potency,HeLa,inactive
same,Potency,Hek293T,inactive
same,Potency,JEG-3,inactive
same,Potency,OV90,inactive
same,Potency,Tov112D,inactive
COc1ccc(-c2c(C)c(C(=O)NN3CCCCC3)nn2-c2ccc(Cl)cc2Cl)cc1,Potency,[1],inactive
same,Potency,[6],inactive
same,Potency,C33A,inactive
same,Potency,CASKI,inactive
same,Potency,Es-2,inactive
same,Potency,HeLa,inactive
same,Potency,Hek293T,inactive
same,Potency,OV90,inactive
same,Potency,Tov-21-G,inactive
same,Potency,Tov112D,inactive
Cn1cnc(-c2nccc3c(=O)[nH]c(OCCCC(F)(F)F)nc23)c1,Potency,[1],inactive
same,Potency,[3],2.9 µM (active)
same,Potency,[4],2.58 µM (active)
same,Potency,[8],8.06 µM (active)
same,Potency,[9],22.7 µM (active)
same,Potency,[5],inactive
same,Potency,[6],inactive
same,Potency,[7],inactive
same,Potency,C33A,inactive
same,Potency,CASKI,inactive
same,Potency,HeLa,inactive
same,Potency,Tov112D,inactive
CC(=O)Nc1ccc(C(=O)Nc2ccccc2N)cc1,Potency,[1],inactive
same,outcome,[2],inactive
same,Potency,[3],3.55 µM (active) and 3.72 µM (active)
same,Potency,[4],2.82 µM (active) and 3.72 µM (active)
same,Potency,[8],inactive
same,Potency,[5],inactive
same,Potency,[6],inactive
same,Z-AUC,[11],-0.302 (inactive)
same,Z-AUC,[11]; measured here: PEO1 parental Z-AUC,-0.636
same,Z-AUC,[11]; measured here: PEO4 Z-AUC,-0.146
same,Potency,C33A,inactive
same,Potency,CASKI,inactive
same,Potency,OV90,3.98 µM (active)
same,Potency,Tov112D,inactive
Clc1ccccc1CNCC1CCC(CNCc2ccccc2Cl)CC1 (centres undefined),Potency,[1],inactive
same,outcome,[2],inactive
same,Potency,[3],18.3 µM (active)
same,Potency,[4],20.5 µM (active)
same,Potency,[8],inactive
same,Potency,[9],inactive
same,Potency,[5],inactive
same,Potency,[6],inactive
same,Potency,C33A,inactive
same,Potency,CASKI,inactive
same,Potency,HeLa,inactive
same,Potency,Hek293T,inactive
same,Potency,OV90,inactive
same,Potency,Tov-21-G,inactive
COc1ccc(-c2nc(-c3cc(C(F)(F)F)cc(C(F)(F)F)c3)n(Cc3ccc(C(N)=O)cc3)c2-c2ccc(OC)cc2)cc1,outcome,[2],inactive
same,Potency,[3],inactive
same,Potency,[4],inactive
same,Potency,[8],inactive
same,Potency,[9],inactive
same,Potency,[6],inactive
same,Potency,C33A,inactive
same,Potency,CASKI,inactive
same,Potency,Es-2,inactive
same,Potency,HeLa,inactive
same,Potency,JEG-3,inactive
same,Potency,OV90,inactive
same,Potency,Tov-21-G,inactive
same,Potency,Tov112D,inactive
Cc1ccn(-c2cc(Cl)ccc2[C@@H](Oc2cc(-c3ccc(C[C@H](N)C(=O)O)cc3)nc(N)n2)C(F)(F)F)n1,Potency,[1],22.4 µM (active)
same,outcome,[2],inactive
same,Potency,[8],inactive
same,Potency,[5],inactive
same,Potency,[6],inactive
same,Potency,C33A,inactive
same,Potency,CASKI,inactive
same,Potency,Es-2,inactive
same,Potency,HeLa,inactive
same,Potency,Hek293T,inactive
same,Potency,JEG-3,inactive
same,Potency,OV90,inactive
same,Potency,Tov-21-G,inactive
same,Potency,Tov112D,inactive
C=C1C(=O)O[C@@H]2C[C@@]3(C)CCC[C@H](C)C3=C[C@H]12,Potency,[10],14.6 µM (active)
same,Potency,[1],inactive
same,outcome,[2],inactive
same,Potency,[3],14.5 µM (active)
same,Potency,[4],12.9 µM (active)
same,Potency,[8],inactive
same,Potency,[9],inactive
same,Potency,[5],inactive
same,Potency,[6],inactive
same,Potency,[7],inactive
same,Potency,C33A,inactive
same,Potency,CASKI,inactive
same,Potency,HeLa,inactive
same,Potency,Hek293T,inactive
same,Potency,JEG-3,inactive
same,Potency,OV90,inactive
same,Potency,Tov112D,inactive
CCCc1c(C(C)C)nc(C(C)C)c([C@@H](C)O)c1-c1ccc(F)cc1O,outcome,[2],inactive
same,Potency,[4],14.5 µM (active)
same,Potency,[8],inactive
same,Potency,[9],inactive
same,Potency,[5],inactive
same,Potency,[6],inactive
same,Potency,[7],inactive
same,Potency,CASKI,inactive
same,Potency,Es-2,inactive
same,Potency,Hek293T,inactive
same,Potency,OV90,inactive
same,Potency,Tov-21-G,inactive
CC[C@@H](C)[C@H]1C(=O)O[C@H](C(C)C)C(=O)N(C)[C@@H](C(C)C)C(=O)O[C@H](C(C)C)C(=O)N(C)[C@@H](C(C)C)C(=O)O[C@H](CC(C)C)C(=O)N1C,Potency,[1],inactive
same,outcome,[2],inactive
same,Potency,[3],5.41 µM (active)
same,Potency,[4],2.16 µM (active)
same,Potency,[8],inactive
same,Potency,[9],inactive
same,Potency,[5],inactive
same,Potency,[6],inactive
same,Potency,[7],inactive
same,Potency,JEG-3,inactive
